Assay outcomes (PubChem BioAssay)
This is a sample that favours compounds with a hit; in the whole collection about 12% have one here.
G9a inh: qHTS Assay for Inhibitors of Histone Lysine Methyltransferase G9a | Histone-lysine N-methyltransferase EHMT2 (Homo sapiens), Q96KQ7 | G9a H3K9 monomethylation, AlphaScreen, 2 h | Potency, µM (series often up to 102 µM), inactives show at the top dose activity, negative = inhibition, most hits filed as inhibitors | 350,000 tested, 8.8% active | AID 504332, 2011; note: potency is the fitted concentration of half-maximal effect; % is set by controls: 0 for no effect and ±100 for the full control effect; nearly all actives have a fitted effect of over 75% in size
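Step 1: enzyme (final 20 nM) with compound, 15 min RT. Step 2: substrate peptide 500 nM and SAM 20 uM, 2 h RT. Step 3: anti-H3K9me1 antibody and AlphaScreen beads, 10 min, then plate read.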
PI5P4K alpha inh: qHTS for Inhibitors of phosphatidylinositol 5-phosphate 4-kinase (PI5P4K) | PI5P4Kalpha enzyme, ADP-Glo luminescence, 60 min; active compounds read low | max response, % | 330,000 tested, 1.2% active; active = max response of -50% or lower; inconclusive = between -30% and -50%; inactive = -30% or higher; note: value at the top dose of about 77 µM; % is set by controls: 0 for no effect and ±100 for the full control effect
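Luminescence from ADP-Glo served as readout of PI5P4Kalpha activity in a qHTS format. Reaction: enzyme, substrate, compound, ATP at 5 microM final, 60 min at RT.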
BAZ2B inh: qHTS Assay for Inhibitors of BAZ2B; Bromodomain adjacent to zinc finger domain protein 2B (Homo sapiens), Q9UIF8; AlphaScreen BAZ2B-H3K14Ac peptide displacement; Potency, µM (titrated, usually from 114 µM), without a hit: top-dose activity change, negative = inhibition, most hits filed as inhibitors; 360,000 tested, 4.4% active; note: potency is the fitted concentration of half-maximal effect; % is set by controls: 0 for no effect and ±100 for the full control effect; nearly all actives have a fitted effect of over 60% in size
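AlphaScreen displacement of biotin-H3(5-23)K14Ac peptide (50 nM final) from BAZ2B (50 nM final) in PBS pH 7.4, 0.01% Tween-20; complex preformed 30 min RT, then compounds (top 110 uM) 30 min RT, beads 20 min dark.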
PLK1 PBD block: qHTS for Inhibitors of PLK1-PDB (polo-like kinase 1 - polo-box domain): Primary Screen; Serine/threonine-protein kinase PLK1 (Homo sapiens), P53350; Plk1 PBD binding of FITC phosphopeptide, fluorescence polarization; Potency, µM, for inactives: max response, negative = inhibition, usual class: inhibitors; 360,000 tested, 2.8% active; AID 720504, 2013; note: potency is the fitted concentration of half-maximal effect; series mostly up to about 57 µM; % is set by controls: 0 for no effect and ±100 for the full control effect; nearly all actives have a fitted effect of over 65% in size
Target sequence (P53350 whole entry, looked up, the tested form may be a part): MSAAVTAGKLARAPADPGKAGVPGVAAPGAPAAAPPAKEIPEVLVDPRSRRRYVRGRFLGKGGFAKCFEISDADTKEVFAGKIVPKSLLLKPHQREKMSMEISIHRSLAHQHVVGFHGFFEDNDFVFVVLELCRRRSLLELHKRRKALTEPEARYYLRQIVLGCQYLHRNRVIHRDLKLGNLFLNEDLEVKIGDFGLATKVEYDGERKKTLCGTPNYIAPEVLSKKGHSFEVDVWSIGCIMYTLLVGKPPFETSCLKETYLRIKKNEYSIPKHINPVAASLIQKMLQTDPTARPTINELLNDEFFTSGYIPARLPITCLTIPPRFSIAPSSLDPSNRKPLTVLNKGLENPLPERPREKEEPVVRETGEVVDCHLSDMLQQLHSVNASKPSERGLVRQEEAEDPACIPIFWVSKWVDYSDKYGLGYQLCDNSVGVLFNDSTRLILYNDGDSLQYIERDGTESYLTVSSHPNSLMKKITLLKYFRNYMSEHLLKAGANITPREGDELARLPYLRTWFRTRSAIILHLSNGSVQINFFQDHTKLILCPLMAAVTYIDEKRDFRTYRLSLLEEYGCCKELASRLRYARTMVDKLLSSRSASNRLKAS
HP1b chromo inh: HTS for Inhibitors of HP1-beta Chromodomain Interactions with Methylated Histone Tails; Chromobox protein homolog 1 (Homo sapiens), P83916; Potency, µM (doses to about 114 µM), for the others: top-dose activity change, negative = inhibition, most hits filed as inhibitors; 390,000 tested, 0.56% active; AlphaScreen HP1-beta / biotin-H3K9me3 peptide binding; AID 540317, 2011; note: potency is the fitted concentration of half-maximal effect; nearly all actives have a fitted effect of over 70% in size
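HP1-beta protein (50 nM final) preincubated 30 min at room temperature with biotinylated H3(1-18)K9me3 peptide (50 nM) in PBS pH 7.4, 0.01% Tween-20, then compound added for 30 min. AlphaScreen streptavidin donor/nickel chelate acceptor beads (10 ug/mL final), 30 min dark, luminescence read.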
JMJD2A Tudor: qHTS Assay for Inhibitors of JMJD2A-Tudor Domain. AlphaScreen JMJD2A-Tudor / H3K4me3 peptide binding. 390,000 tested, 4.4% active. AID 504339, 2011. Potency, µM (titrated, usually from 114 µM), without a hit: top-dose activity change, negative = inhibition, most hits filed as inhibitors. Lysine-specific demethylase 4A (Homo sapiens), O75164; note: potency is the fitted concentration of half-maximal effect; % is set by controls: 0 for no effect and ±100 for the full control effect; nearly all actives have a fitted effect of over 50% in size
The depositor's hits bear a star; ? = inconclusive; . = no result given; ! = not confirmed by another sample; [ ] = dose if it differs, or a comment. Unless noted, calls come from the whole dose curve; as a rule, active = well fitted curve in the direction sought with a large enough effect; inconclusive = small, poorly fitted or top-dose-only effect, or another doubt; inactive = no such curve, though single readings can be large; an effect the other way counts as inactive or inconclusive.

SMILES	G9a inh	PI5P4K alpha inh	BAZ2B inh	PLK1 PBD block	HP1b chromo inh	JMJD2A Tudor
COc1ccc(/C=C/C(=O)c2ccc([N+](=O)[O-])o2)cc1	8%[12.7 µM]	-7	1%	-21%	12%	-24%
CC(=O)N(c1cc(C)ccc1C)c1ccccc1[N+](=O)[O-]	.	-2	.	-10%	7%[57 µM]	-13%
COc1cc2c(C#N)c(N3CCCCC3)nc(N)c2c(N)n1	11%	-28	-1%	-16%	45%	-10%
Cc1ccc(-c2nc3ncccc3o2)cc1NC(=O)c1ccc(-c2ccc(Cl)cc2)o1	1%[59 µM]	.	5%	.	34%	-10%
COCCCNCCCCOc1cccc(Br)c1	28µM*	-6	?	5%	-13%	2.5µM*
CCOC(=O)c1c(C)c(C(=O)NCC2CCCO2)c(C)n1CC (configuration not stated)	6%[59 µM]	.	2%	-7%	19%	-6%
O=C(NC(=S)NCCN1CCOCC1)c1ccc(F)cc1	3%	4	-4%	1%	40%	1%
COc1cc(CNc2ccc(N3CCN(C(C)=O)CC3)cc2)ccc1OCc1ccccc1	28µM*	1	40µM*	-1%	45µM*	45µM*
COc1ccc(/C(C)=N/NC(=S)Nc2cc(C)ccc2C)cc1	35µM*	6	?	-11%	-21%	?
COc1cccc(/C=N/Nc2ccnc(=O)[nH]2)c1O	15%	-20	50µM*	1%	47%	?
Cc1ccc(-n2cc(C(=O)OCc3ccc(F)c(F)c3)c3ccccc3c2=O)cc1	7%[59 µM]	.	7%	.	26%[57 µM]	-6%
COc1cc(NC(C)CCCNC(C)C)c2ncccc2c1OC (configuration not stated)	.	-11	.	-19%	?	0.89µM*
O=C(O)/C=C/C(=O)Nc1ccc(SC(F)(F)C(F)(F)C(F)(F)F)cc1	-49%	-20	-38%	?	57%	13%
C=CCN=C1NN=C(c2ccc3c(c2)OCCO3)CS1	40µM*	-2	-35%	-23%	-4%	-34%
CC(C)N1C(=O)CC(Nc2ccc(N3CCOCC3)cc2)C1=O (configuration not stated)	?	-3	-6%	-10%	2%	-27%
NC(=O)c1cc(-c2csc(-c3cccnc3)n2)ccc1O	32µM*	-4	-22%	-12%	31%	-14%
CCOc1ccccc1NC(=O)c1nnn(CC(=O)Nc2ccc(OC)c(OC)c2)c1N	1%[59 µM]	.	10%[57.1 µM]	.	-4%	-19%
COC(=O)c1ccc(NC(=O)CSc2ccccc2)cc1	-2%[59 µM]	-12	12%	21µM*	?	32µM*
Cc1cccc(N(C)S(=O)(=O)c2c(C)noc2C)c1	21%	-8	15%	-6%	19%[57 µM]	5%
CC(=O)Nc1ccc(-c2ccnc3c2CC(C)(C(=O)Nc2cccc(C(C)=O)c2)O3)cc1 (configuration not stated)	.	-1	.	-8%	.	.
CCSc1nnc2c(n1)OC(c1ccc(C)cc1)N(C(C)=O)c1ccccc1-2 (configuration not stated)	?	.	-20%	.	-5%	-35%
S=c1nc(-c2ccccc2)n(CCCN2CCOCC2)c2c1CCCC2	8%[59 µM]	.	.	-15%	-4%	-17%
C[C@@H]1CN([C@@H](C)CO)C(=O)CCCn2nncc2CO[C@H]1CN(C)S(=O)(=O)c1cccc(F)c1	.	1	.	-15%	.	.
CCn1cc(S(=O)(=O)CC(=O)Nc2ccc3c(c2)OCCO3)c2ccccc21	?	-23	?	-11%	3%	?
O=Cc1ccccc1OCCOc1ccc([N+](=O)[O-])cc1	-1%	-18	-15%	27µM*	-12%	-29%
SMILES	G9a inh	PI5P4K alpha inh	BAZ2B inh	PLK1 PBD block	HP1b chromo inh	JMJD2A Tudor
COc1cc(O)c(C(CCN2CCCCC2)c2ccc(N(C)C)cc2)c(OC)c1 (configuration not stated)	?	-1	?	1%	?	40µM*
CCCCNc1c(-c2cccc(-c3ccc(OC)cc3)c2)nc2cc(C)ccn12	.	?	.	-2%	-8%	?
Cc1c(Cl)cccc1NC(=O)Cn1c(=O)nc(-c2ccccc2)c2ccccc21	26%[59 µM]	.	-15%	.	3%	-22%
COc1ccc(NS(=O)(=O)c2cc(N)ccc2N2CCCC2)cc1	.	-23	.	-11%	?	56µM*
Cc1cc(C)c(S(C)(=O)=O)c(Oc2ccccc2C)n1	10%	5	2%	21µM*	-6%	-23%[11.4 µM]
Cc1cccc(C)c1C(O)c1ncc(-c2ccccc2F)[nH]1 (configuration not stated)	.	-3	.	-3%	.	.
Cc1cc2ncn(-c3ncccc3[N+](=O)[O-])c2cc1C	11µM*	-14	89µM*	-23%	-2%	?
CC1(C)C(/C=C/C=C/C=C/C=C2\N(CCCCS(=O)(=O)O)c3ccc4ccccc4c3C2(C)C)=[N+](CCCCS(=O)(=O)[O-])c2ccc3ccccc3c21	?	-90*	.	?	?	6.3µM*
CN(C)CCN(C)C1CN(C2CCCC2)S(=O)(=O)C1 (configuration not stated)	.	-2	.	2%	.	.
CCCCCCCCCC1(CC(=O)OCC)SCCN1C(N)=O (configuration not stated)	.	32	.	-11%	.	.
CNS(=O)(=O)c1cccc(C(=O)OCC(=O)c2ccc[nH]2)c1	?	-62*	?	-7%	7%	-34%
Cc1ccc(C)c(N2CCN(S(=O)(=O)c3ccc(-c4cc(C(F)(F)F)on4)s3)CC2)c1	1%[59 µM]	.	11%	.	23%	-15%
CCCCNc1cc(NC2CCCCC2)c2c3c(onc13)-c1ccccc1C2=O	2µM*	.	1.8µM*	.	?	10µM*
